An excerpt weighted towards active compounds, which were near 2.1% of everything screened.
TPT1 inh: inhibitors of Candida albicans tRNA 2'-phosphotransferase TPT1; recombinant caTPT1, FP RNA substrate dephosphorylation; inhibition, % at 5 µM; 300,000 compounds, 0.81% hits;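 active = inhibition above the mean of all tested compounds plus 3 SD, set per screening campaign, cut at about 24% in these data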;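 note: plate controls were DMSO alone for no effect and ferristatin control at 100 nM for full effect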
Rpn11 block: inhibitors of human proteasome Rpn11; O00487; human 26S proteasome, Ub4-pepOG fluorescence polarization; 20S core pre-blocked with epoxomicin; inhibition, % at 20 µM; 360,000 compounds, 0.59% hits;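 active = inhibition at 20 µM, scaled to each plate's controls, above about 33%, limit read from the data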
Target sequence (O00487 whole entry, looked up): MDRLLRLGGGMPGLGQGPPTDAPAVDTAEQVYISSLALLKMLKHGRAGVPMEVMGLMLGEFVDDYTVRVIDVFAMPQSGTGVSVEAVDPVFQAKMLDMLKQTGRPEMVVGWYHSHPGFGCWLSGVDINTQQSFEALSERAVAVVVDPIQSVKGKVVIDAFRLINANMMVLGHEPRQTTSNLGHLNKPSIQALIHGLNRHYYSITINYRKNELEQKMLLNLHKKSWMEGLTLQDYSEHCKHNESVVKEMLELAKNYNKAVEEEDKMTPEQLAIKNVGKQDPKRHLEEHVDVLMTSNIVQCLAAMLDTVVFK
HNF4A DNA FP: change in binding of human HNF4 alpha to DNA. 360,000 compounds, 0.3% hits. activity change, % at 10 µM. P41235. HNF4a-FITC DNA binding, fluorescence polarization, 1 h. AID 1224865; in the data active = activity change above about 30%, passing the limit was not always enough
Myeloid diff 2: myeloid differentiation induction. 360,000 compounds, 1% hits. AID 624256. calls only at 10 µM. ER-HoxA9 myeloid progenitors, lysozyme-GFP differentiation, flow cytometry;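 active = normalized GFP-positive differentiation at or above the plate's own cutoff, the solvent-only control mean plus 3 SD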;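 note: cells exposed to compound for four days before flow analysis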
TPT1 inh confirm: confirmation of Candida albicans TPT1 inhibitors; shares compounds with TPT1 inh; recombinant caTPT1, fluorescence polarization, RNase T1 coupled; AID 2149; inhibition, % at 5 µM; 2,400 compounds, 74% hits;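 active = inhibition above the primary screen limit, the mean inhibition of all tested compounds plus 3 SD, cut at about 25% in these data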
RNase T1 inh: blocks Aspergillus oryzae RNase T1, a TPT1 counter-screen; inhibition, % at 5 µM; RNase T1 cleavage, fluorescence polarization, 1536-well; 2,400 compounds, 83% hits; AID 2153; shares compounds with TPT1 inh;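 active = inhibition above the solvent-only control well mean plus 3 SD, limit set per screening run, cut at about 23% in these data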;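 note: plate controls were DMSO wells with enzyme for no effect and wells without RNase T1 for full effect; inhibitors block cleavage so intact labeled substrate keeps polarization high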
Target sequence (P00651 whole entry, looked up): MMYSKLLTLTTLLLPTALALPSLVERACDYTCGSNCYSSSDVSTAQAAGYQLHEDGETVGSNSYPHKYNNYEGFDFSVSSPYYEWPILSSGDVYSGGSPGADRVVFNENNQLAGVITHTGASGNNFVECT
Rpn11 confirm: confirmation of human proteasome Rpn11 inhibitors. shares compounds with Rpn11 block. purified human 26S proteasome, Ub4-pepOG fluorescence polarization; proteasome pretreated with epoxomicin. inhibition, % at 20 µM. 1,900 compounds, 29% hits. AID 602318
MMP-2 inh: blocks human MMP-2, flagging nonselective RPN11 hits; 1,900 compounds, 4% hits; recombinant MMP-2, FRET peptide cleavage fluorescence; shares compounds with Rpn11 block; inhibition, % at 20 µM; AID 602330;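 note: human MMP-2 activated beforehand with APMA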
Thrombin FP: counter-screen for RPN11 inhibitors: inhibition of bovine thrombin; shares compounds with Rpn11 block; bovine thrombin cleavage of Ub4-pepOG, fluorescence polarization; inhibition, % at 20 µM; 1,900 compounds, 13% hits;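 active = mean inhibition at least 40% at 20 µM, or signal 3 deviations below plate average, so some actives read negative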;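 note: plate controls were thrombin with DMSO for no effect and buffer wells lacking thrombin for full effect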
Myeloid diff: compounds promoting myeloid differentiation | shares compounds with Myeloid diff 2 | ER-HoxA9 myeloid progenitors, GFP/Mac1 double-positive flow | calls only | 2,300 compounds, 2% hits;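 active = share of green or green-and-red cells above 9 and 9% in run 1 or 4 and 3% in run 2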
GFP autofluor: flagged as fluorescent in myeloid differentiation counter-screen | fluorescence response, % (no concentration beside the values) | shares compounds with Myeloid diff 2 | 2,300 compounds, 7.4% hits | ER-HoxA9 myeloid progenitors, no estrogen, GFP autofluorescence flow cytometry; vehicle wells 0%, positive control 100%;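 active = over 5% cells positive for green fluorescent reporter, or over 2% positive for both it and APC stain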;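 note: range taken on the double positive population between DMSO and positive control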
HNF4a DNA conf: change in binding of human HNF4 alpha to DNA, retest; shares compounds with HNF4A DNA FP; HNF4A-FITC DNA binding, fluorescence polarization, 1 h; activity change, % at 12.5 µM; 210 compounds, 99% hits; AID 1224897; call rule not given here
Numbers without * were called inactive; i = inactive; / = no result shown; + = active, no number; ! = not confirmed by another sample. Cut-off read from the data, not from the text of the source, unless noted: active = inhibition above about 40%; inactive = the rest.

SMILES	TPT1 inh	Rpn11 block	HNF4A DNA FP	Myeloid diff 2	TPT1 inh confirm	RNase T1 inh	Rpn11 confirm	MMP-2 inh	Thrombin FP	others
CC(N)C(=O)OC(C)(C)Cc1ccc(Cl)cc1 (centres undefined)	-5	-2	-1	i	/	/	/	/	/
O=c1[nH]c(=S)[nH]c(O)c1N=Nc1ccc2c(c1)OCCO2	25*	77*	48*	+	35*	48*	29	-6	45*	Myeloid diff=i;GFP autofluor=0
COc1ccc2nc(/N=C/c3c(O)n(-c4cccc(Cl)c4)c(=O)[nH]c3=O)sc2c1	55*	48*	1	i	14	17	2	-22	-13
CC1=NCCc2c1[nH]c1ccccc21	25*	62*	37	i	17	22*	-4	-29	-6
COc1ccc(CN2C(=O)NC(=O)/C(=C/c3ccoc3)C2=O)cc1	174*	186*	16	i	19	32*	96*	44*	10
O=c1[nH]c(=O)n(-c2cccc3ccccc23)c(O)c1/C=N/N1CCCCC1c1cccnc1 (centres undefined)	51*	44*	33*	i	67*	81*	90*	26	67*
O=c1c2ccccc2nc(/C=C/c2ccc(O)c(O)c2)n1-c1ccccc1	46*	/	16	i	49*	57*	/	/	/	Myeloid diff=i;GFP autofluor=0
C=CCn1c(O)c(C=NCCCn2ccnc2)c(=O)[nH]c1=O	1	-1	0	i	/	/	/	/	/
O=c1[nH]c(=S)n(-c2ccc(Br)cc2)c(O)c1C=Nc1ccc(N2CCOCC2)cc1	-34	-120	7	i	/	/	/	/	/
COc1ccc(-n2c(O)c(/C=C3\C=Nc4ccc(Br)cc43)c(=O)[nH]c2=O)cc1	33*	65*	0	i	26*	32*	-19	-37	-65
COc1ccc(-c2ccc3n2Cc2cnnn2-c2ccccc2-3)cc1	/	1	1	i	/	/	/	/	/
COc1ccc(-n2c(O)c(C=NCCCn3ccnc3)c(=O)[nH]c2=O)cc1	-2	-4	-3	i	/	/	/	/	/
COC(=O)C1=Nc2ccccc2/C1=C\c1c(O)n(-c2cc(OC)ccc2OC)c(=O)[nH]c1=O	20	15	7	i	/	/	/	/	/
C[C@H](CO)N1C[C@H](C)[C@@H](CN(C)C(=O)Oc2ccccc2)OCc2cnnn2CCCC1=O	/	-7	4	i	/	/	/	/	/
c1ccc2[nH]c(CCN3CCCCC3)nc2c1	/	6	-1	i	/	/	/	/	/
COc1ccccc1C(=O)Nc1ccc2c(c1)CC1(C(=O)N(C)C(=O)N(C)C1=O)C1CCCN21 (centres undefined)	15	14	7	i	/	/	/	/	/
COc1cc(/C=C/c2nc3ccccc3c(=O)n2-c2cccc(O)c2)ccc1O	34*	93*	17	+	50*	54*	19	26	19
CN(C(=O)Oc1cccc2ccccc12)C1C=CCC1 (centres undefined)	/	-4	2	i	/	/	/	/	/
COc1ccc(N=Nc2c(O)[nH]c(=S)[nH]c2=O)cc1	60*	/	80*	i	55*	70*	/	/	/	HNF4a DNA conf=118*
O=c1[nH]c(=O)n(CC2CCCO2)c(O)c1/C=C1\C=Nc2ccccc21 (centres undefined)	37*!	48*!	3	i	16	24*	19	-15	12
Cn1c(O)c(/C=C/C=Nc2ccccc2)c(=O)n(C)c1=S	134*	118*	95*	+	67*	74*	113*	-74	+

Source: PubChem BioAssay (several laboratories)
